Experimental findings from PubChem BioAssay AID777 (Sanford-Burnham Center for Chemical Genomics, 2007) are described below.

Out of some 96,000 compounds screened, about 19,000 (20%) were called active. Only a sample is shown. Unmarked numbers belong to inactive results.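 Rule for the calls: active = blocking of liver enzyme CYP2C9 beyond about 50% at 5 µM (limit read from the data); inactive = the rest.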

In the experiment the target is Cytochrome P450 2C9 (Homo sapiens) (UniProt P11712). The experiment is described as follows: blockers of cytochrome P450 2C9 activity – biochemical, luminescence, ADME assay, primary screen (AID 777). Particulars: CYP2C9 Supersomes, luciferin-H conversion, at 5 µM, stronger effect = higher value.
Chain of Cytochrome P450 2C9 (Homo sapiens) (P11712 whole entry, looked up): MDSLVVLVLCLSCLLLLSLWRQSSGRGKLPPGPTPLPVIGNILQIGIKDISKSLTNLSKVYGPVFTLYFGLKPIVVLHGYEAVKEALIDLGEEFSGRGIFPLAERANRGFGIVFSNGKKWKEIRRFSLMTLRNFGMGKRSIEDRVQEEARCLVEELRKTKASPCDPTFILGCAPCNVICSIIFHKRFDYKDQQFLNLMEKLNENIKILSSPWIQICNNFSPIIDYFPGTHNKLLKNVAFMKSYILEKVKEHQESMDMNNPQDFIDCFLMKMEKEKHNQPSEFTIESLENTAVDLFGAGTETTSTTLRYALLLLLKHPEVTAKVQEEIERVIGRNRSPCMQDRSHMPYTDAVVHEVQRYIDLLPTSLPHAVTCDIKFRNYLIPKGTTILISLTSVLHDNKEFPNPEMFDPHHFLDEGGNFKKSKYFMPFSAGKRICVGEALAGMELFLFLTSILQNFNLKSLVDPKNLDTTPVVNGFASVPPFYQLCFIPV
As a reminder, the inhibition is the drop in the measured response relative to a control, in per cent. `Cc1cc(=O)n2nc(N3CCCC3C(=O)NCCCN3CC(C)CC(C)C3)sc2n1` (stereo not given): the inhibition was 1.8%.
`O=C(NCc1ccc(Cl)cc1)c1cc2c(nc3sccn32)s1`: the inhibition was 17.9%.
The value for `CCOC(=O)C1CCN(C(=O)Cn2cc(C#N)c3ccccc32)CC1` was -6.6%; that for `O=C1c2ccccc2C2=Nc3ccccc3SC(c3ccccc3F)C12` (stereo not given) was 8.8%.
The value for `Cc1cc(C)nc(SCc2nnc(SCC(=O)OC3CCCCC3)o2)n1` was 7%; that for `COc1ccc(NC(=O)CN(C)S(=O)(=O)c2ccccc2)cc1OC` was 21.2%; that for `CC/C(=N\O)C(C)(C)/[N+]([O-])=C/c1ccc(Br)cc1` was 0.5%.
With `CN1CCN(CC(=O)C23CC4CC(CC(C4)C2)C3)CC1` the figure was 5.7%; with `C/C(Cl)=C\Cn1c(Nc2cccc(C)c2)nc2c1c(=O)n(C)c(=O)n2C`, -7.8%; with `O=C1c2ccccc2C(=O)N1CCc1nn[nH]n1`, 0.5%.
For `COc1cccc(C(=O)Nc2ccc(N3CCCC3)cc2)c1`, the inhibition is 11.9%.
The value for `CCn1cc(C(=O)N/N=C(/C)c2ccc(F)cc2)c(=O)c2cc(F)c(N3CCCC3)cc21` was 5.7%.
Turning to `Cc1ccc(-c2nc3ccccc3[nH]2)cc1N`, the inhibition was 40.6%.
The value for `O=C(Nc1ccccc1-c1nnn(CC(=O)N2CCN(c3ccccc3)CC2)n1)c1cccs1` was 80.1% (active); that for `CN(C)c1nc2n(c(=O)n1)CCO2` was 2.6%.
Regarding `Cc1ccc(C(=O)O)cc1S(=O)(=O)NCC1CCCO1` (stereo not given), the inhibition is 5.8%.
As for `C/C(=N/NC(=O)c1ccc(NC(=O)c2ccc(F)cc2)cc1)c1ccccc1`, the inhibition was 3.1%.
As for `Cc1ccccc1CN1CCN(CC(=O)NCc2ccccn2)C1=O`, the inhibition is -9.3%.
Regarding `Cc1ccc(SCCN2C(=O)NC(C)(C)C2=O)cc1`, the inhibition is 68.6% (active).
`CCOC(=O)c1ccc(N2C(=O)CC(N3CCC(C(=O)OCC)CC3)C2=O)cc1` (stereo not given): the inhibition was 38.3%.
With `Cc1ccc(-n2c(C)cc(/C=C(\C#N)C(=O)NCC3CCCO3)c2C)cc1` (stereo not given), the inhibition was 13.8%.
The value for `CCCc1nc2scc(-c3ccc(C)cc3)c2c(=O)n1N` was 27.6%; that for `COc1ccccc1CCNC(=O)c1cnccn1` was -35.8%; that for `Cn1ccs/c1=N\S(=O)(=O)c1ccc(C(C)(C)C)cc1` was 67.2% (active).
With `COc1ccc(C2C(C(=O)Nc3ccccc3OC)=C(C)Nc3nnnn32)c(OC)c1` (stereo not given) the figure was 31.8%.
With `Cc1nn(Cc2ccccc2Cl)c(C)c1NC(=O)Cn1nc([N+](=O)[O-])c(Cl)c1C` the figure was 11%.
On to `N#CCCn1cnc2ccccc21`, for which the inhibition was -0.8%.
For `COc1ccc(-c2nnn(Cc3nc(N)nc(N4CCCCC4)n3)n2)cc1`, the inhibition is 17.3%.
With `Cc1ccccc1/[N+]([O-])=C/c1ccncc1` the figure was 12.4%; with `C=CCn1c(SCC(=O)Nc2nc3ccccc3s2)nnc1-c1ccccc1O`, 56.6% (active).
Consider `COc1ccc(C2CC(c3ccc(Cl)cc3Cl)Nc3nc(N)nn32)cc1OC` (stereo not given), for which the inhibition was 9.8%.
The value for `CCOC(=O)c1sc(NC(=O)C(CC)Sc2nccn2C)nc1C` (stereo not given) was 45.4%; that for `CCCc1nnc(NC(=O)c2cc(OC)cc(OC)c2)s1` was 21.7%; that for `Cn1c(=O)[nH]c(=O)c2c1nc(CN(Cc1ccccc1)Cc1ccccc1)n2CCN1CCOCC1` was 7.6%.
`Cc1cccc(CCNS(=O)(=O)c2ccc(S(=O)(=O)NC3CCCC3)cc2)c1`: the inhibition is 65.4% (active).
The value for `Cc1cccc(N2CCN(Cc3c(C)n(C)n(-c4ccccc4)c3=O)CC2)c1C` was -16.5%; that for `O=C1c2cccnc2C(Nc2ccc(S(=O)(=O)N3CCCCCC3)cc2)N1Cc1ccccc1` (stereo not given) was 53.4% (active).
For `COc1ccccc1CNC(=O)CCCn1c(=O)c2ccccc2n(CC(=O)NC2CCCC2)c1=O`, the inhibition was 44.7%.
The value for `Cn1c(CN2CCOCC2)nc2cc(NC(=O)c3ccc(Cl)cc3)ccc21` was 10.4%; that for `O=C(CSc1nnc2ccccn12)c1ccccc1` was -8.3%; that for `COc1ccc(OCc2ccc(-c3nc4ccccc4c(=O)n3N)o2)cc1` was 45.5%.
With `CCSc1ccccc1C(=O)NCc1ccc(OC)cc1` the figure was 53.8% (active); with `COC(=O)c1cn(-c2ccccc2)nc1-c1cccnc1`, 51.7% (active).
The value for `COc1ccc(CCNC(=O)CSc2nc(C)nc3c2oc2ccccc23)cc1OC` was 58% (active).
`C/C(=N\NS(=O)(=O)c1cccc([N+](=O)[O-])c1)c1cc2ccccc2o1`: the inhibition was 91.4% (active).
On to `C=CCn1c(=N)n(CC(O)COc2ccc(OC)cc2)c2ccccc21` (stereo not given), for which the inhibition was -0.2%.
With `CC(=O)NC1CC2CCCC(C1)N2CC(=O)Nc1ccccc1` (stereo not given) the figure was 50.7% (active).
With `COC(=O)c1sccc1NC(=O)c1cc(OC)c(OC)c(OC)c1` the figure was 7.6%; with `CCSc1nc(C)nc2c1oc1ccccc12`, 18.9%; with `Cc1ccc2nc(NC(=O)C3CCN(S(=O)(=O)c4ccc5c(c4)oc(=O)n5C)CC3)sc2c1`, -47.7%.
The value for `COc1cc(C(=O)Nc2oc(-c3ccccc3)c(-c3ccccc3)c2C#N)cc(OC)c1OC` was 43.6%.
With `CC(C)Cc1cc(C(=O)Nc2cc(Br)ccc2O)no1`, the inhibition is 18.1%.
The value for `N#Cc1c(NC(=O)CSc2nc3ccccc3c(=O)n2Cc2ccco2)sc2c1CCCC2` was 3.9%; that for `CCOC(=O)CN(Cc1ccc(OC)c(OC)c1)S(=O)(=O)c1ccc(OC)cc1` was 64% (active); that for `Cc1ccc(Nc2nc(C)cc(C)c2C(N)=O)cc1` was 6.2%.
The value for `Cc1ccc(S(=O)(=O)c2c(N)n(C)c3nc4ccccc4nc23)cc1` was 14.2%.
Regarding `COc1ccc(OCCCON2C(=O)c3ccccc3C2=O)cc1`, the inhibition was 7.6%.
The value for `Cc1cc(C)c2[nH]c(=O)c(C(c3nnnn3Cc3ccc4c(c3)OCO4)N3CCCC3)cc2c1` (stereo not given) was 86.7% (active); that for `c1cnc(Nc2nc(-c3ccc4ccccc4c3)cs2)nc1` was -3.5%.
With `CCN(CC)S(=O)(=O)c1cc([N+](=O)[O-])ccc1NNC(=O)Nc1ccccc1` the figure was 25.7%; with `CCN(CC)CCn1c2ccc(Cl)cc2c2nc(C)sc21`, 46.4%; with `Cc1cc(C)c2nc(N3CCCC3)c(C#N)cc2c1`, 9.6%.
With `CCCNC(=O)CN(Cc1ccccc1F)S(=O)(=O)c1ccc(C)cc1` the figure was 74.3% (active); with `CCC(=O)Nc1ccc(S(=O)(=O)NCC2CCCO2)cc1` (stereo not given), -1.7%; with `Cc1cc(C)nc(NC2=NCC(=O)N2c2ccc(Cl)cc2)n1`, -8.5%.
As to `CC(=O)Nc1ccc(S(=O)(=O)N2CCN(C3CCCCCCC3)CC2)cc1`, the inhibition was 40.3%.
On to `COc1ccc(CNC(=O)c2c(C)cc(=O)oc2C)cc1OC`, for which the inhibition was 32.7%.
The value for `O=C(CSc1ccc(/C=N/NC(=O)c2cccc(F)c2)o1)Nc1ccccc1` was 80.3% (active); that for `CC1(C)CC(CC(=O)O)C(=O)O1` (stereo not given) was 4.1%.
`Cc1ccc(C(C)C)c(OCc2nnc(SCC(=O)Nc3nccs3)n2C)c1`: the inhibition is 3.8%.
Consider `COc1cc2[nH]c(=O)n(CCC(=O)NC3CCN(Cc4ccccc4)CC3)c(=O)c2cc1OC`, for which the inhibition was -15.4%.
With `O=C(Nc1cccc(OCC(=O)N2CCOCC2)c1)C1CCCCC1`, the inhibition is -6.8%.
As for `O=C(CSc1nnc2scc(-c3ccc(F)cc3)n12)NCc1ccco1`, the inhibition is 55% (active).
Turning to `COC(=O)Cc1cc(=O)n(-c2nc3ccccc3s2)[nH]1`, the inhibition is 18.5%.
With `CC1CCCN(Cc2nc3c(c(=O)n(C)c(=O)n3C)n2CC(=O)c2ccccc2)C1` (stereo not given) the figure was 11.2%; with `O=c1oc2c(Cl)cc(Cl)cc2cc1-c1nnc(Nc2ccccc2F)s1`, -4.3%.
Take `COCn1c(COc2ccccc2)nc2ccccc21`: the inhibition is 43.7%.
As for `N=c1c2c(-c3ccccc3)c(-c3ccccc3)oc2ncn1Cc1ccco1`, the inhibition is 45.2%.
With `C=CCNC(=O)CCCOc1cccc(C)c1` the figure was -3.3%; with `CCC1(CC)NC(=O)N(CC(=O)OCC(=O)Nc2ccc(C(F)(F)F)cc2)C1=O`, -10.3%.
In the case of `COc1ccc(C(=O)Nc2nc(-c3ccc(S(=O)(=O)N4CCOCC4)cc3)cs2)cc1`, the inhibition was 62.5% (active).
Consider `C=CCNC(=O)c1cc(-c2ccccc2O)on1`, for which the inhibition is -48.2%.
With `COc1cccc(N(CC(=O)Nc2cccc(N(C)S(C)(=O)=O)c2)S(C)(=O)=O)c1` the figure was 57.7% (active); with `Cc1ccc(-n2c(C)cc(/C=N/Nc3ccc([N+](=O)[O-])cn3)c2C)c(C)c1`, 13.3%; with `COc1cccc(C(=O)NNC(=O)c2ccccc2Br)c1`, -182%.
The value for `CCN1CCN(C(=O)/C=C\C(=O)O)CC1` was -4.2%.
The value for `CCOC(=O)CCCNC(=O)CN1C(=O)NC(CCc2ccccc2)C1=O` (stereo not given) was -3.9%; that for `O=C(Cn1nc(Cc2cccnc2)c2ccccc2c1=O)NCC1COc2ccccc2O1` (stereo not given) was 66.1% (active); that for `N#C/C(=C1\CCCN1)c1nc(-c2ccccc2)cs1` was 40.4%.
For `CCN(CC)C(=O)CSc1nc2ccccc2n1CC(=O)N1CCN(c2ccccc2OC)CC1`, the inhibition is 51.4% (active).
The value for `O=C(c1ccco1)N1CCN=C1SCc1cccc(Cl)c1` was 34.4%.
With `N#CCSc1nc2c(c(=O)n1Cc1ccccc1)C1(CCCC1)Cc1ccccc1-2` the figure was 36.9%; with `O=S(=O)(N/N=C\c1cccn1-c1ccccc1)c1ccc2ccccc2c1`, -71.5%; with `CCOC(=O)C1CCCN(C(=O)c2cncc(Br)c2)C1` (stereo not given), 33.3%.
On to `C=CCSc1nc2c(c(=O)[nH]1)C(C(C)C)C(C#N)=C(N)O2` (stereo not given), for which the inhibition is 17.7%.
The value for `O=S(=O)(NCc1ccccn1)c1ccc(Br)s1` was -3.5%; that for `Cn1c(CNc2nc(-c3ccccc3)cs2)nnc1SCC(=O)c1ccccc1` was 65.7% (active); that for `O=C(CN1CCCCCC1)Nc1ccc(Br)cc1Br` was 16.5%.
`CCOC(=O)Nc1ccc(NC(=O)OCC)cc1`: the inhibition was -16.2%.
The value for `CCOC(=O)N1CCC(NC(=O)CN2C(=O)COc3ccc(C(C)(C)C)cc32)CC1` was 10.3%.
